TDP1 cell CPT – qHTS for Inhibitors of human tyrosyl-DNA phosphodiesterase 1 (TDP1): qHTS in cells in presence of CPT; AID 686979, 2013; Potency, µM (series often up to 46.2 µM), for inactives: at the highest dose activity change, negative = growth inhibition, hits mostly inhibitors; chicken DT40 Tdp1-/-;hTDP1 cells + 20 nM CPT, ATP luminescence, 48 h; actives 12% (n = 420,000); further: potency means the concentration at half of the fitted maximal effect; nearly all actives have a fitted effect of over 55% in size
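Chicken DT40 Tdp1-/- cells stably complemented with human TDP1 were seeded at 400 cells/well in medium containing 20 nM camptothecin, exposed to pin-transferred compounds, and grown at 37 °C for at least 48 hr. Viability was read as ATP luminescence.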
IL-1B inflam inh – qHTS for Inhibitors of Inflammasome Signaling: IL-1-beta AlphaLISA Primary Screen; THP-1 LPS/ATP IL-1B secretion, AlphaLISA, 16 h; active compounds read low; activity change, % at 57.5 µM; actives 4.7% (n = 360,000); AID 743279, 2014; in the data active means activity change below about -50%; inconclusive means mostly about -30% to -49%
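Secreted IL-1B measured by AlphaLISA bead assay after 16 h compound exposure of THP-1 cells; compounds (final up to 57.5 uM) added 1 h before LPS (250 ng/mL) and ATP (1.25 mM) stimulation; lower signal means less secretion.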
TDP1 inh – qHTS Assay for Inhibitors of Tyrosyl-DNA Phosphodiesterase (TDP1). actives 0.28% (n = 350,000). recombinant TDP1, AlphaScreen DNA substrate cleavage. Tyrosyl-DNA phosphodiesterase 1 (Homo sapiens), Q9NUW8. Potency, µM (doses to about 130 µM), for inactives: at the top dose activity change, negative = inhibition, actives largely listed as inhibitors; further: potency means the concentration at half of the fitted maximal effect; nearly all actives have a fitted effect of over 40% in size
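Compounds were preincubated with Tdp1 (1 nM final) for 15 min at room temperature before substrate (15 nM final) started a 5 min reaction; beads (10 ug/ml final) were then added for 10 min before AlphaScreen detection.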
DT40 TDP1 no CPT – qHTS for Inhibitors of human tyrosyl-DNA phosphodiesterase 1 (TDP1): qHTS in cells in absence of CPT; actives 15% (n = 420,000); DT40 Tdp1-/- hTDP1 cells, no CPT, ATP luminescence, 48 h; Potency, µM (titrated, usually from 46.2 µM), without a hit: top-dose activity change, negative = growth inhibition, usual class: inhibitors; AID 686978, 2013; further: potency means the concentration at half of the fitted maximal effect; nearly all actives have a fitted effect of over 55% in size
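Readout: luminescence from CellTiter-Glo after 30 min in the dark at RT. Cells: DT40 Tdp1-/- with stable hTDP1, 400/well. Exposure: compounds alone, ≥48 hr, 37 °C.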
CtBP-E1A blk – qHTS Assay for Inhibitors of the CtBP/E1A Interaction; CtBP / adenovirus E1A interaction (AlphaScreen); AlphaScreen GST-E1A/His-CtBP binding, 1536-well; active compounds read low; activity change, % (test concentration not listed); actives 0.49% (n = 340,000); AID 651724, 2012; in the data active means activity change below about -65%; inconclusive means mostly about -30% to -63%
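Protein mix (5X: 125 nM each GST-E1A, His-CtBP) was incubated with pinned compound 2 h at 37 deg C in dark, in 50 mM Tris pH 8.0 buffer with 300 mM NaCl. Glutathione donor and nickel acceptor beads followed; AlphaScreen signal read after 1 h.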
Six1-Eya2 blk – qHTS Assay for Inhibitors of the Six1/Eya2 Interaction; Homeobox protein SIX1 (Homo sapiens) + Protein phosphatase EYA2 (Homo sapiens), …; AlphaScreen GST-Six1/His-Eya2 binding, biochemical; active compounds read low; activity change, % (concentration not given with the values); actives 0.56% (n = 360,000); AID 651725, 2012; in the data active means activity change below about -65%; inconclusive means mostly about -30% to -63%
Target sequence (O00167 whole entry, looked up): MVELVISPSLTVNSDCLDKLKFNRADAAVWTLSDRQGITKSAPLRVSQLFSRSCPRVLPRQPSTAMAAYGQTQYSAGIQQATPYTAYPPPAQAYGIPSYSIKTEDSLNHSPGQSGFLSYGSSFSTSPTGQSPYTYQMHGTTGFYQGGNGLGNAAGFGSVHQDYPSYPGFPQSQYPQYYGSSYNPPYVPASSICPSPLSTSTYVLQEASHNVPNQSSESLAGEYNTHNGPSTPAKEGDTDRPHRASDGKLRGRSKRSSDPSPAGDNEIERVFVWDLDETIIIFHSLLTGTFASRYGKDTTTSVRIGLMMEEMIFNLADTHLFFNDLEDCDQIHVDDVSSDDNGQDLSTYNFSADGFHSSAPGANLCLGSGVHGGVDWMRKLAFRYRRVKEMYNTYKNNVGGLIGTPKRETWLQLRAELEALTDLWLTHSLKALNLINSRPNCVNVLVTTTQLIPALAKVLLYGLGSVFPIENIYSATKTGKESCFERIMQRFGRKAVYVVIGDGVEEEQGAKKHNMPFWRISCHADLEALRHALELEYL
Target sequence (Q15475 whole entry, looked up): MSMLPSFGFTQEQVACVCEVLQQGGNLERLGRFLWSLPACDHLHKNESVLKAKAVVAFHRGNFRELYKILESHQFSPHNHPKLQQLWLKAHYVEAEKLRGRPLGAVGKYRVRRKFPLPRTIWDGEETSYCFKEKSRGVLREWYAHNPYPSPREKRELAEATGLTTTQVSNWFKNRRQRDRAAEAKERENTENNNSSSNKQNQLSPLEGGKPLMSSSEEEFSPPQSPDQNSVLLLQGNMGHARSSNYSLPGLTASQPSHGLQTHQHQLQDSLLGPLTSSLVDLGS
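GST-Six1 + His-Eya2 (5X stock: 250/500 nM); Tris pH 8.0, 300 mM NaCl, 0.05% BSA, 0.02% Tween 20; GSH donor/Ni acceptor beads; 1 h 37 °C dark; AlphaScreen readout.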
* = called active by the depositor; ? = inconclusive; / = no result given; [ ] = dose if it differs, or a comment. This is a sample that favours compounds with a hit; in the whole collection about 18% have one here. Unless noted, the call rests on the fitted dose curve; in most records, active means well fitted curve in the direction sought with a large enough effect; inconclusive means small, poorly fitted or top-dose-only effect, or another doubt; inactive means no such curve, though single readings can be large; an effect the other way counts as inactive or inconclusive. On the % scale 0 is the no-effect control and ±100 the full control effect.

SMILES	TDP1 cell CPT	IL-1B inflam inh	TDP1 inh	DT40 TDP1 no CPT	CtBP-E1A blk	Six1-Eya2 blk
CCSc1ccccc1C(=O)Nc1ccc(-c2nc3ccccc3s2)c(O)c1	9.2µM*	/	-2.7%	13µM*	/	/
CCOC(=O)/C=C1\CN(Cc2ccc(OC)cc2)S(=O)(=O)c2ccc(C(F)(F)F)cc21	12.6µM*	/	/	11.2µM*	/	/
COc1cccc(NC(=O)C2CCCN2S(=O)(=O)c2ccc3c(c2)C(C)(C)C(=O)N3C)c1 (centres undefined)	-17.7%	2.3	2.6%	?	1.8	-0.1
O=C(c1ccc(N2CCCCC2)c([N+](=O)[O-])c1)N1CCOCC1	2.3%	-9.1	3.9%	-12.8%	-9.5	1.3
COc1ccc(O)c(C(=O)c2cnn(C(=O)c3cc(C)oc3C)c2)c1	-7.5%	11.0	4.2%	?	-1.4	-5.3
CC(C)(C)c1ccc(C(=O)NCC(=O)OCC(=O)Nc2ccc3c(c2)OCCO3)cc1	-3.7%	-0.7	9.1%	-7.7%	/	0.4
CCC(C)[C@@H](N)C(=O)N/N=C/c1ccc2ncccc2c1 (some centres undefined)	4.3%	13.1	0.0%	13µM*	-10.9	-9.3
COc1ccc(C=O)c(-c2c(CCO)sc3ccccc23)c1	?	43.1	/	?	10.9	11.3
COc1ccc(N2CCN(c3ncnc4c3[nH]c3ccccc34)CC2)cc1	3.66µM*	-29.6	6.1%	2.31µM*	-20.6	-25.8
Cc1cc(C)n(CCC(=O)N/N=C/c2ccc(Cl)c([N+](=O)[O-])c2)n1	8.2%	-90.5*	2.8%	-16.3%	0.4	0.8
COc1ccc(NC(=O)C2(C)Cc3c(-c4ccc(C(N)=O)cc4)ccnc3O2)cn1 (centres undefined)	?	-20.5	/	?	-14.6	-4.6
COc1ccc(-c2nnc(NC(=O)c3ccc(S(=O)(=O)N4CCc5ccccc5C4)cc3)o2)cc1	4.47µM*	6.1	8.0%	4.47µM*	-1.6	-0.8
CCC(C)C(NC(=O)C1CCC(C)CC1)C(=O)NCc1ccco1 (centres undefined)	0.5%	-21.5	/	-29.7%	-14.7	-0.2
CCn1c(SCc2c(Cl)cccc2Cl)nc2nc3c(cc2c1=O)CCCC3	?	-13.2	/	?	-6.4	-4.5
COCCCNCCCOc1ccc(Cl)cc1C(C)(C)C	11.6µM*	-89.2*	3.4%	18.4µM*	2.7	10.7
COc1ccc(CN2C(=O)C(CC(=O)NC3CC3)CC(C(=O)N3CCOCC3)=C2C)cc1 (centres undefined)	-21.8%	37.1	/	?	30.8	25.7
COCCN(C(=O)CCC(=O)Nc1ccccn1)C(C(=O)NCCC(C)C)c1ccc(C)cc1 (centres undefined)	2.3%	-6.9	/	-14.8%	0.4	17.8
O=C(COC(=O)c1cccs1)Nc1ccc(Cl)cn1	1.0%	-13.1	1.8%	-28.5%	0.6	3.4
O=C1CCCN1c1ccc(S(=O)(=O)NCc2ccco2)cc1	?	-2.7	4.6%	-18.6%	0.0	21.0
Fc1cc(Br)cc(F)c1NC(=S)N1CCOCC1	1.0%	-17.2	/	4.5%	2.5	8.7
COc1ccc(-c2ccc(CN3C(CC(C)C)C(=O)N(Cc4cn(CCC5OCCCO5)nn4)CCS3(=O)=O)cc2)cc1OC (centres undefined)	13µM*	0.9	/	?	4.3	-6.0
COc1cc(/C=C/c2nc(C#N)c(N3CCCCCC3)o2)cc(OC)c1OC	14.6µM*	/	7.0%	16.4µM*	/	/
O=C(c1cccs1)N1CCCc2cc(NS(=O)(=O)c3ccc(Cl)cc3)ccc21	?	/	-1.2%	?	/	/
COc1cccc(-c2nn(-c3ccc(C)cc3)cc2C(=O)NCC2CCCO2)c1 (centres undefined)	?	-16.3	-0.2%	?	0.8	-10.9
COc1ccc(C2C(C(=O)Nc3ccccc3OC)=C(C)Nc3c(C(=O)Nc4ccccc4)cnn32)c(OC)c1 (centres undefined)	20.6µM*	/	3.2%	?	/	/
SMILES	TDP1 cell CPT	IL-1B inflam inh	TDP1 inh	DT40 TDP1 no CPT	CtBP-E1A blk	Six1-Eya2 blk
CC(=O)Cc1nsc(Nc2ccc(Cl)cc2)n1	3.9%	-15.4	-1.2%	-7.2%	-2.3	1.4
O=S(=O)(c1ccc(Cl)cc1)N1CCCC1c1nc(-c2cccc(Cl)c2)no1 (centres undefined)	23.1µM*	7.7	-5.6%	?	15.8	10.0
CC(CSc1nnnn1-c1ccccc1)Cn1c(N2CCCC2)nc2c1c(=O)[nH]c(=O)n2C (centres undefined)	?	?	5.5%	?	0.0	11.4
O=C(Nc1ccccc1)C1Cc2c(-c3ccc(Cl)cc3)ccnc2O1 (centres undefined)	?	-50.7*	/	?	-1.2	-4.9
CC1CCN(S(=O)(=O)c2cccc(C(=O)NC3CCCC3)c2)CC1	?	3.1	2.9%[56.1 µM]	?	2.3	-1.1
CN=c1scc(C)n1/N=C/c1cc(Br)c(O)c(OC)c1	?	11.3	-3.7%	16.4µM*	-0.2	-6.1
Cc1nn(Cc2ccccc2)c(C)c1NC(=O)CCCn1nc([N+](=O)[O-])c(Cl)c1C	-24.7%	-18.6	0.0%	-25.1%	-5.2	11.9
C=CCNC(=O)c1cc(-c2ccccc2)sc1N	?	-10.1	/	?	4.6	-15.6
O=C(Cn1cnc2c(OCc3ccccc3)ncnc21)NCc1ccc2[nH]ccc2c1	?	6.8	-4.8%	16.4µM*	-11.8	-1.2
Cc1nn(-c2ccccn2)c2c1-c1nc(N)sc1CC2	20µM*	/	/	17.8µM*	/	/
Cc1ccc(S(=O)(=O)c2nc(-c3cccs3)oc2N2CCC(C)CC2)cc1	23.1µM*	/	-2.1%	10.3µM*	/	/
CC(C)(C)OC(=O)C[C@H]1C/C=C\C[C@H](CC(=O)N(CCO)Cc2ccccc2)C(=O)N[C@@H](c2ccccc2)COC1=O	?	-17.2	0.2%	?	-10.0	28.6
Cc1ccc(CS(=O)(=O)Cc2ccc(C(=O)NCc3cccs3)o2)cc1	18.4µM*	-4.8	1.2%	-24.7%	-15.8	-11.7
Cn1nnnc1SCCNCc1cc(Br)ccc1OCc1ccccc1Cl	23.1µM*	/	8.4%	16.4µM*	/	/

Bioassay records: PubChem, National Center for Advancing Translational Sciences (NCATS)
